Assay outcomes (PubChem BioAssay)
GPR151 activ: human GPR151 activation; hit rate 1% among 650,000; PathHunter beta-arrestin GPR151 cells, luminescence; Q8TDV0; AID 1508602; activation, % at 11.2 µM; in the data active = activation above about 4.9%;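 also: 0% = median of compound wells and 100% = cells with positive control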
FBW7 act: human FBW7 E3 ligase activation, primary screen | AID 1259310 | AlphaScreen FBW7–phospho-cyclin E peptide binding, activator screen | normalized activity (activation), % at 26.1 µM | Q969H0 | hit rate 0.13% among 650,000; in the data active = normalized activity above about 1.9%;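 also: purified mutant Fbw7 with reduced substrate affinity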
TEAD-YAP inh: TEAD-YAP interaction inhibition. HEK-TIYL cells, TEAD-Gal4/YAP UAS-luciferase luminescence. inhibition, % at 9.12 µM. hit rate 1.4% among 640,000. AID 1259422; in the data active = inhibition above about 32%;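 also: 0% = median of test compound wells and 100% = reference inhibitor wells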
MITF inh: inhibitors of human MITF | O75030 | AlphaScreen MITF homodimerization, bead proximity signal | inhibition, % at 2.6 µM | hit rate 0.91% among 650,000; in the data active = inhibition above about 50%;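 also: 0% = vehicle wells with protein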
Target sequence (O75030 whole entry, looked up): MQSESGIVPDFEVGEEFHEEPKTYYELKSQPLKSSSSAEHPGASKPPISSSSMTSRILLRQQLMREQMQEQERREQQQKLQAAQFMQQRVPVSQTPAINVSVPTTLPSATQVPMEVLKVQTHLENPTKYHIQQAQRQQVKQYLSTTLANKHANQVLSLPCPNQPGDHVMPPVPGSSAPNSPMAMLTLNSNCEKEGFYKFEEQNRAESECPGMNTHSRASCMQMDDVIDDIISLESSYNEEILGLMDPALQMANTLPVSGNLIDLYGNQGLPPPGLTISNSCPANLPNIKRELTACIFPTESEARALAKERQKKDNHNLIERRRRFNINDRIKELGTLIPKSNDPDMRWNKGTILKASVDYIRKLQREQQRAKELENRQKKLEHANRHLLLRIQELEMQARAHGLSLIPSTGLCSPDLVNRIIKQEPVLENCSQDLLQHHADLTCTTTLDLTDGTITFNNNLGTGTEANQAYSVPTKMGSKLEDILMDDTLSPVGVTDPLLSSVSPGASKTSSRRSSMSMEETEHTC
The depositor's hits bear a star. Rows were chosen to be rich in hits. Some 3.5% of all compounds tested hit in one or more screens of this group.

SMILES | GPR151 activ | FBW7 act | TEAD-YAP inh | MITF inh
Cc1ccc(CNC(=O)CNC(=S)N(Cc2ccccc2)Cc2cccs2)cc1 | 0.1 | 2.0* | 7.0 | 8.7
O=C(CCCc1ccccc1)c1ccc2c(c1)OCCO2 | -3.8 | 0.1 | 90.7* | 6.7
CC(=O)N1CCC(C(=O)NCC2Cc3cc(F)cc(-c4ccc(F)c(C)c4)c3O2)CC1 (stereo unspecified) | -0.5 | 0.2 | -2.1 | 0.9
COc1ccc2nc(Nc3nc(-c4ccccn4)cs3)sc2c1 | 1.3 | -1.8 | 49.1* | 51.4*
O=C(O)CNc1cc(N2CCCCC2)c2noc3c2c1C(=O)c1ccccc1-3 | -0.3 | -1.1 | 59.2* | 48.9
O=C1NC(=Nc2ccc(O)cc2)S/C1=C\c1ccccc1F | 1.4 | 0.0 | 43.2* | -12.5
N#Cc1cc2c(nc1N)sc1c(O)cc(=O)[nH]c12 | 0.1 | 0.0 | 12.1 | 21.4
COc1ccccc1NC(=O)CN(C)S(=O)(=O)c1ccccc1 | -0.5 | 0.1 | 0.9 | -29.6
CN(C)c1ccc2nc3ccc(=[N+](C)C)cc-3sc2c1 | -0.7 | 19.5* | 31.6 | -203.6
Cc1cc2nc(-c3cc(N)ccc3O)oc2cc1C | -8.2 | -0.1 | 64.6* | 5.8
Cc1[nH]cnc1CN1C[C@H](Sc2ccc(F)cc2)C[C@H]1C(=O)NC1CC1 | 0.1 | 0.0 | 1.9 | -1.9
CCc1ccccc1NC(=O)C1CC(=O)N(c2ccccc2)C1 (stereo unspecified) | -0.9 | -0.2 | 0.4 | -2.1
CC1=C(C#N)C(c2cccnc2)C2=C(N1)c1ccccc1C2=O (stereo unspecified) | -0.5 | -0.2 | 56.0* | -6.8
COc1ccc(OC)c(/C=N/N=C2\NC(=O)C(C)S2)c1 (stereo unspecified) | -0.3 | 0.3 | -7.0 | 7.7
O=C1CCCN1CCCNc1nc(Nc2ccccn2)nc2c1ncn2-c1ccccc1 | 0.9 | 0.0 | 21.2 | 6.1
CCOc1ccc(S(=O)(=O)N2c3ccccc3CC2C)cc1 (stereo unspecified) | 0.7 | 0.0 | 52.4* | 3.7
CC1(Cc2ccc(S(C)(=O)=O)cc2)C(=O)Nc2ccc(-c3cccnc3)cc21 (stereo unspecified) | 0.2 | 0.9 | 18.9 | 45.1
O=C(CCl)N1CCN(S(=O)(=O)c2ccccc2)CC1 | -0.4 | 0.0 | 34.5* | 11.4
COc1ccc(-c2cc(C(=O)Nc3ccc(OC)cc3OC)no2)cc1 | -0.3 | -0.1 | 6.4 | 5.6
COc1ccc(CCNC(=O)N2CCN(Cc3nc4ccccc4[nH]3)CC2)cc1 | -0.7 | -0.9 | 7.9 | 8.9
O=C1NC(=S)NC(=O)C1=Cc1cn(-c2ccccc2)nc1-c1cccs1 | -0.8 | -0.1 | -10.7 | 75.4*
CCN1CCc2c(sc(NC(C)=O)c2-c2nc3ccccc3s2)C1 | 0.4 | 0.1 | 68.6* | 9.6
O=C(N/N=C/c1sc2ccccc2c1O)c1ccc(O)cc1O | 2.8 | -0.8 | 47.0* | 36.6
CC(C)n1cnc2c(NCCc3ccc(O)cc3)nc(-c3ccc(C(N)=O)cc3)nc21 | -0.9 | 0.1 | 51.8* | 14.9
O=C(CSc1ccccn1)N/N=C/c1ccccc1Cl | 1.3 | 0.1 | -4.9 | 4.5
SMILES | GPR151 activ | FBW7 act | TEAD-YAP inh | MITF inh
O=[N+]([O-])c1ccc(N2CCN(c3ccc([N+](=O)[O-])c4cccnc34)CC2)cc1 | -0.5 | 2.3* | 0.7 | 21.1
O=C1C2C3C=CC(C3)C2C(=O)N1c1cc(F)ccc1F (stereo unspecified) | 0.4 | 0.1 | 1.9 | 8.7
COc1ccc(C2C=C(c3ccc(C)cc3)Nc3ncnn32)cc1OC (stereo unspecified) | -0.1 | 0.1 | 53.6* | 10.6
COc1ccc(NC(=O)COc2ccc(C(C)C)cc2)c(OC)c1 | 3.6 | 2.1* | 3.7 | -8.0
Cc1ccc(C)c(S(=O)(=O)Nc2ccc(I)cc2)c1 | 0.3 | 0.1 | 46.6* | 4.7
O=C(CCCCn1c(=O)c2ccccc2n(Cc2ccccc2)c1=O)NCc1cccs1 | 0.4 | -0.2 | 37.6* | 0.2
O=C(Nc1ccccc1)c1ccc2nc(-c3cccs3)sc2c1 | -3.5 | 0.0 | -59.2 | 2.1
Cc1ccc(S(=O)(=O)c2c(O)cc(C)c(NS(=O)(=O)c3ccc(Br)cc3)c2C)cc1 | -1.0 | 0.0 | 1.5 | 63.4*
CCOC(=O)COc1ccccc1/C=C1\C(=O)NN(c2ccccc2)C1=O | 2.0 | 0.2 | -3.6 | 1.5
O=C(Nc1cccc2ccc(-n3ccnc3)nc12)c1ccccc1Cl | 1.1 | 2.3* | 9.2 | 2.3
Cc1ccccc1N1CCN(C2=NC(=O)/C(=C\c3ccccc3OC(C)C)S2)CC1 | 0.2 | 0.0 | -0.2 | -1.3
S=C(Nc1ccc(Cl)cc1)N(Cc1ccccc1)Cc1cccs1 | 1.3 | 0.2 | 5.1 | 8.4
COc1cc(OC)c(OC)cc1/C=C1\N=C(c2ccco2)OC1=O | 3.0 | 0.0 | -0.5 | 7.3
C=CCOc1ccc(/C=C2\SC(=N)N(c3nccs3)C2=O)cc1OCC | -1.2 | -0.1 | 36.3* | -1.0
COc1ccccc1C(=O)N1CCc2ccccc2C1 | -0.2 | -0.1 | -15.2 | 3.5
Cn1c(SCC(=O)Nc2cc(Cl)ccc2O)nnc1-c1ccccc1 | 0.7 | 0.1 | 15.8 | 7.4
Fc1ccccc1-c1cnc2ccc(NCc3ccco3)nn12 | 0.5 | 0.2 | 39.4* | 9.9
Cc1cc2[nH]c(=O)c(=O)[nH]c2cc1S(=O)(=O)N1CCN(C2CCCC2)CC1 | -2.6 | 0.1 | -3.9 | -9.1
COc1ccc(NC(=O)c2ccc(OCc3ccccc3)cc2)cc1 | -0.2 | -0.1 | -7.2 | -1.6
CC(C)c1ccc(NC(=O)c2ccc(N(C)C)cc2)cc1 | 0.5 | 0.6 | -46.0 | 5.8
CCN1CCN(C(CC(C)C)c2nnnn2Cc2ccc(F)cc2)CC1 (stereo unspecified) | -1.3 | 0.0 | 52.9* | -5.2
O=C(/C=C/c1ccc(F)cc1)N1CCN(Cc2ccccc2)CC1 | 0.0 | -0.1 | -25.6 | -6.7
COc1cccc(Cn2cc(C)cc(NC(=O)c3cccc(Cl)c3)c2=O)c1 | -0.6 | 0.0 | 3.2 | -12.6
CCN1CCN(c2ncn(-c3ccc(Nc4nccc(-c5cccc(N6CCOCC6)c5)n4)cc3)n2)CC1 | -0.3 | -0.1 | 55.0* | 7.2
CCNc1cc(N2CCN(CC)CC2)c2noc3c2c1C(=O)c1ccccc1-3 | -0.1 | -1.1 | 21.5 | 61.1*
SMILES | GPR151 activ | FBW7 act | TEAD-YAP inh | MITF inh
O=[N+]([O-])c1cc(Sc2ccc(Cl)cc2)c2c(C3OCCO3)noc2c1 | -0.5 | -0.1 | 7.6 | 7.3
COc1ccc(C(NC(C)=O)c2c(O)ccc3ccccc23)cc1 (stereo unspecified) | 0.9 | -0.2 | 62.2* | -1.0
CCCC(=O)N1CCC2(CC1)NC(=O)N(Cc1ccc(F)cc1)C2=O | 0.7 | -0.1 | 4.3 | -13.4
Cc1cccc2nc3n(c12)CCC(OCCOC(=O)c1ccc(Br)o1)=C3 | -0.5 | -0.1 | 15.6 | -1.6
O=C(Nc1ccc(N2CCN(C(=O)c3ccco3)CC2)cc1)c1cccc2ccccc12 | 0.4 | 0.2 | 54.5* | 9.4
Cc1nnc(SCc2cnc(-c3ccc(C(C)C)cc3)s2)n1C | 1.3 | 0.0 | 58.0* | 9.1
COC(=O)c1ccc(Cn2c(=O)c(=O)n(C(C)C)c3ccc(C(F)(F)F)cc32)cc1 | -0.2 | 0.2 | -19.0 | 13.1
Cc1ccc(C(C)C)c(OCC(O)CN2CCOCC2)c1 (stereo unspecified) | 0.4 | 0.0 | 5.4 | -14.1
N#CC1=C(N)N(c2sc3c(c2C#N)CCCCC3)C2=C(C(=O)CCC2)C1c1cccs1 (stereo unspecified) | 2.4 | -0.1 | 52.7* | -5.0
Cc1ccc(NC(=O)c2ccc(Cl)cc2Cl)nc1 | -3.6 | 0.1 | 35.3* | -4.0
